These results are taken from PubChem BioAssay AID588511 (Johns Hopkins Ion Channel Center, 2011).

About 3,600 (1.2%) of roughly 310,000 compounds were called active.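 Rule for the calls: active = ratio plate-corrected score three or more library SD toward inhibition, starting fluorescence score within five deviations; inactive = the rest.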 The full list was thinned out, with actives kept by preference.

Anoctamin-1 (Mus musculus), sequence (Q8BHY3 whole entry, looked up): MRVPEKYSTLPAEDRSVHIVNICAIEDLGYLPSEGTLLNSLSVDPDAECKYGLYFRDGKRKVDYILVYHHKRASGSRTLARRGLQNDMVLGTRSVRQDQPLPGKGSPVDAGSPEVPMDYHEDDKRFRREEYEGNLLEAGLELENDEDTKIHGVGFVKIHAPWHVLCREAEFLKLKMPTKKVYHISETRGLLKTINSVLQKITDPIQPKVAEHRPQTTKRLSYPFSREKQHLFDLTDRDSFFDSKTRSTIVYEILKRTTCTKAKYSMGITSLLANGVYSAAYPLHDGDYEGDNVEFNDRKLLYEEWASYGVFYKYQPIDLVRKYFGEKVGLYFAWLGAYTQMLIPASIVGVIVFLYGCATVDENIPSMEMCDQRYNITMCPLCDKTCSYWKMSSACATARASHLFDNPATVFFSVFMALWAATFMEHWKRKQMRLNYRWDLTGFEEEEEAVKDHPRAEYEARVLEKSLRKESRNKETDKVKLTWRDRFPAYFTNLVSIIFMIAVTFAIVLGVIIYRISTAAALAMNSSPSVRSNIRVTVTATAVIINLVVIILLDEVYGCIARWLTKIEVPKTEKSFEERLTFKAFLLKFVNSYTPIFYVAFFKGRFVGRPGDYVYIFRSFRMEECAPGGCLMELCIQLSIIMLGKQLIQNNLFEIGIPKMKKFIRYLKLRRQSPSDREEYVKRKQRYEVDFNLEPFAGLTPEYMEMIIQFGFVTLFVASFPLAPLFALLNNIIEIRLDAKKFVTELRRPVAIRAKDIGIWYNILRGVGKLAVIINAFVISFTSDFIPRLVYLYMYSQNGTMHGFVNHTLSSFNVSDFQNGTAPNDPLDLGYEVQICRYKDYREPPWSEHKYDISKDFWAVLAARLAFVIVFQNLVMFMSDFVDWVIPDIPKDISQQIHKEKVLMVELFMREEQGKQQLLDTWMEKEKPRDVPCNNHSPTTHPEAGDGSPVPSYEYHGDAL

The assay addresses Anoctamin-1 (Mus musculus) (UniProt Q8BHY3). Put plainly: blockers of mouse ANO1 Ca-activated Cl channel – cell-based, HTS, primary screen (AID 588511).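 For normalized B-score (activity score, 25-100; higher = stronger inhibition): score derived from kinetic fluorescence span divided by baseline fluorescence per well.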 Particulars: HEK293 TMEM16A/YFP iodide influx fluorescence, ionomycin; at 10 µM.
As for `Cc1cccc(CSc2nc3c(c(=O)n2C)SCC3)c1`, the normalized B-score (activity score, 25-100; higher = stronger inhibition) was 25 (active). Regarding `Cc1cc2c(cc1S(=O)(=O)CCC(=O)NCc1ccccc1)OCC(=O)N2`, the normalized B-score (activity score, 25-100; higher = stronger inhibition) entry is “inactive”. As for `Cc1cccc(-c2c(NC(=O)c3ccco3)oc3ccc(Cl)cc3c2=O)c1`, the normalized B-score (activity score, 25-100; higher = stronger inhibition) entry was “inactive”.

Consider `CC(C(=O)Nc1ccccc1-c1ccccc1)N1CCOCC1` (configuration not stated), for which the normalized B-score (activity score, 25-100; higher = stronger inhibition) entry was “inactive”.

Take `Cc1csc(NC(=S)Nc2cccc(Cl)c2)n1`: the normalized B-score (activity score, 25-100; higher = stronger inhibition) result was “inactive”. With `CC(=O)Nc1cccc(OCC(=O)/C=C2\N(C)c3ccccc3C2(C)C)c1`, the normalized B-score (activity score, 25-100; higher = stronger inhibition) is 100 (active). For `O=C(Nc1ccccc1C(=O)NCC1CCCO1)c1ccccc1F` (configuration not stated) the value was “inactive”; for `CCOC(=O)c1cc(NC(=O)c2ccc(Cl)cc2)c(=O)oc1-c1ccccc1`, “inactive”; for `COC(=O)c1ccccc1NS(=O)(=O)c1ccc2[nH]c(=O)[nH]c2c1`, “inactive”. In the case of `Cc1ccccc1Cn1c(=O)[nH]c2ccccc21`, the normalized B-score (activity score, 25-100; higher = stronger inhibition) result was “inactive”. As to `Cc1cc(=O)oc2c1c(C)nn2-c1ccc(Cl)cc1`, the normalized B-score (activity score, 25-100; higher = stronger inhibition) result is “inactive”. For `O=C(CSc1nnc2c(n1)[nH]c1ccccc12)NC1CCCCC1` the value was “inactive”; for `Cc1ccc(C)c(N2CCN(C(=O)CCCCn3c(=O)[nH]c4ccccc4c3=O)CC2)c1`, 25 (active). With `COc1ccc(-n2ncc3c2CC(C)(C)CC3NC(=O)CCc2c(C)nn(C)c2C)cc1` (configuration not stated), the normalized B-score (activity score, 25-100; higher = stronger inhibition) entry is “inactive”. In the case of `Cc1cc(C)cc(NS(=O)(=O)c2ccc(F)cc2)c1` it was “inactive”. In the case of `O=C(CSCc1ccc(Cl)cc1)N1CCCCC1`, the normalized B-score (activity score, 25-100; higher = stronger inhibition) result was “inactive”. For the compound `CCn1c(SCc2ccccc2)nc2c(c1=O)SCC2`, the normalized B-score (activity score, 25-100; higher = stronger inhibition) result is “inactive”.

For `CCN(CC)S(=O)(=O)c1ccc(N(C)CCc2ccc(OC)c(OC)c2)nc1`, the normalized B-score (activity score, 25-100; higher = stronger inhibition) entry was “inactive”.

Consider `Cc1[nH]n(-c2ccccc2)c(=O)c1/C=N/NC(=O)c1ccoc1C`, for which the normalized B-score (activity score, 25-100; higher = stronger inhibition) result is “inactive”. Regarding `Cc1ccc(OCC(=O)Nc2ccc3oc(=O)ccc3c2)cc1C`, the normalized B-score (activity score, 25-100; higher = stronger inhibition) entry is “inactive”. As to `CC1Cc2ccccc2N1S(=O)(=O)c1c(N)n(C)c(=O)n(C)c1=O` (configuration not stated), the normalized B-score (activity score, 25-100; higher = stronger inhibition) result was “inactive”. Turning to `Cc1ccc(S(=O)(=O)N[C@@H](Cc2ccccc2)C(=O)N2CCC(C(=O)N[C@H](C(=O)O)C(C)O)CC2)cc1` (some centres not stated), the normalized B-score (activity score, 25-100; higher = stronger inhibition) entry is “inactive”.

Turning to `O=C(O)c1ccc(NC(=O)C2CCCCC2)cc1`, the normalized B-score (activity score, 25-100; higher = stronger inhibition) is 100 (active). Turning to `O=S(=O)(c1ccc(Br)cc1)c1nc(-c2ccccc2)oc1NCc1cccnc1`, the normalized B-score (activity score, 25-100; higher = stronger inhibition) result was “inactive”. With `Cc1ccc(-n2ncc3c(N4CCN(c5ccc(F)cc5)CC4)ncnc32)c(C)c1`, the normalized B-score (activity score, 25-100; higher = stronger inhibition) was 100 (active). For `COc1cc(NC(=O)C2=CC(c3ccc(C)cc3)=NS(=O)(=O)N2C)cc(OC)c1OC` the value was “inactive”. With `CC(=O)N1CCCc2cc(S(=O)(=O)N3CCCC(C(=O)NCc4ccc(Cl)cc4)C3)ccc21` (configuration not stated), the normalized B-score (activity score, 25-100; higher = stronger inhibition) result is “inactive”. `COc1ccc(SC[C@H](Cc2ccccc2)N2CCN(CCc3ccccc3)CCC2=O)cc1`: the normalized B-score (activity score, 25-100; higher = stronger inhibition) result is “inactive”. For `O=C(N[C@@H](Cc1ccccc1)C(=O)OCc1ccccc1)c1nc[nH]c1C(=O)N[C@@H](Cc1ccccc1)C(=O)OCc1ccccc1` the value was “inactive”; for `Cc1ccc(/C=C2/SC(=S)N(CCC(=O)NCCCN3CCOCC3)C2=O)cc1`, “inactive”; for `S=C(NCc1ccc(Cl)cc1)NC12CC3CC(CC(C3)C1)C2`, 100 (active). Turning to `Cc1cccc(N)c1SC1CCCCC1O` (configuration not stated), the normalized B-score (activity score, 25-100; higher = stronger inhibition) result was “inactive”. For `O=C(Nc1ccc(-c2ccc3nncn3n2)cc1)C1CCCCC1`, the normalized B-score (activity score, 25-100; higher = stronger inhibition) result is “inactive”. For `Cc1ccc(N2C(=O)S/C(=C/c3cn(C)c4ccccc34)C2=O)cc1`, the normalized B-score (activity score, 25-100; higher = stronger inhibition) is 25 (active). In the case of `CC1CCCCC1NC(=O)CN1CCC(O)(c2ccc3c(c2)OCO3)CC1` (configuration not stated) it was “inactive”.

With `COc1cc(N2C(=O)CC3(CCCC3)CC2=O)cc(OC)c1OC`, the normalized B-score (activity score, 25-100; higher = stronger inhibition) entry is “inactive”.

Consider `CN(C)c1cc[n+](Cc2ccccc2)cc1`, for which the normalized B-score (activity score, 25-100; higher = stronger inhibition) is 25 (active). For `COc1ccccc1-n1cnc2cc(NS(=O)(=O)c3ccccc3)ccc21`, the normalized B-score (activity score, 25-100; higher = stronger inhibition) result was “inactive”.

With `COc1ccc(S(=O)(=O)N2CCCCCC2)cc1C(=O)N(C)Cc1cccc(OC)c1OC`, the normalized B-score (activity score, 25-100; higher = stronger inhibition) entry is “inactive”. Regarding `O=C(COC(=O)CNS(=O)(=O)c1ccccc1)NC12CC3CC(CC(C3)C1)C2`, the normalized B-score (activity score, 25-100; higher = stronger inhibition) result is “inactive”. As for `COCCN(C(=O)CCC(=O)Nc1nccs1)C(C(=O)NCCC(C)C)c1ccc(F)cc1` (configuration not stated), the normalized B-score (activity score, 25-100; higher = stronger inhibition) entry was “inactive”.

For the compound `Cn1c(SCC(=O)N2CCCCC2)nc2c(c1=O)SCC2`, the normalized B-score (activity score, 25-100; higher = stronger inhibition) entry is “inactive”. For `CCOC(=O)N1CCC(=NNC(N)=O)CC1` the value was “inactive”. For `COc1ccc(CCN2CC(C(=O)NCCN3CCNC3=O)CCC2=O)cc1` (configuration not stated), the normalized B-score (activity score, 25-100; higher = stronger inhibition) result is “inactive”. As to `COC(=O)c1ccccc1NC(=O)c1ccccc1NS(C)(=O)=O`, the normalized B-score (activity score, 25-100; higher = stronger inhibition) result was “inactive”. With `C#CCO[C@@H]1C[C@H](n2cnc3c(=O)[nH]c(NC(=O)C(C)C)nc32)O[C@@H]1CO`, the normalized B-score (activity score, 25-100; higher = stronger inhibition) entry was “inactive”. Consider `O=C(CN1C(=O)C2C3C=CC(C3)C2C1=O)Nc1nc(-c2ccccn2)cs1` (configuration not stated), for which the normalized B-score (activity score, 25-100; higher = stronger inhibition) result was “inactive”. For `COc1ccc(CNc2nnnn2C)cc1` the value was 25 (active); for `CCn1ccnc1CN(C)C(=O)c1cc(COc2ccc(-n3cncn3)cc2)on1`, “inactive”. Turning to `O=C(Nc1nc(-c2ccc3c(c2)OCO3)cs1)c1ccncc1`, the normalized B-score (activity score, 25-100; higher = stronger inhibition) was 100 (active). In the case of `Cc1ccc(NC(=O)Cn2c(=O)n(CCC(=O)NC3CCN(Cc4ccccc4)CC3)c(=O)c3ccccc32)cc1`, the normalized B-score (activity score, 25-100; higher = stronger inhibition) result is “inactive”. Take `O=C(CCN1C(=O)C2CCCCC2C1=O)Nc1ccc(OC(F)F)cc1` (configuration not stated): the normalized B-score (activity score, 25-100; higher = stronger inhibition) entry was “inactive”.
